Assay in all cases: DAPPL (digital affinity profiling via proximity ligation, sequencing); 10 mM Tris-HCl pH 7.5, 50 mM NaCl, 1 mM DTT, 4% glycerol, room temperature, 30 min; GST-TFs on glutathione beads, 16-mer random dsDNA library, 0.1% formaldehyde crosslink after washing; high values mean tight binding
One assay deals with T1, FEV (Homo sapiens, UniProt Q99581 1-238).
T1 sequence: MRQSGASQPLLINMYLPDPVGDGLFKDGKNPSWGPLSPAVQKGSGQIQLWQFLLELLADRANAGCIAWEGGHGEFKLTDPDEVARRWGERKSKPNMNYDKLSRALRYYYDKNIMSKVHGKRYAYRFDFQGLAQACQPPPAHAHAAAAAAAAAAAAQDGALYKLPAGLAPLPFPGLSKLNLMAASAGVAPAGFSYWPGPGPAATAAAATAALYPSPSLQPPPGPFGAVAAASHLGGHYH
The conditions noted are these: protein: recombinant; tags: N-terminal GST; dsDNA, one strand shown. The essentials:
(§1)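 Human transcription factors were made in yeast as GST fusions, captured on glutathione beads and barcoded with DNA. With a tag-only sample included, the pool was incubated with 200 nmole of a random double-stranded 16-mer DNA library in Tris/NaCl/DTT/glycerol buffer at room temperature for 30 min, then crosslinked with 0.1% formaldehyde after washing, ligated by proximity, amplified and sequenced. For binding signal, each hexamer's read frequency for a factor is divided by its frequency for the tag-only sample.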

The next assay concerns the target ETV5 (Homo sapiens, UniProt P41161 1-510). The conditions noted are these: protein: recombinant; tags: N-terminal GST; dsDNA, one strand shown. In outline:
as §1

Another assay has as its target HSF1 (Homo sapiens, UniProt Q00613 1-529). The settings on record: protein: recombinant; tags: N-terminal GST; chain copies: 3; dsDNA, one strand shown. In outline: as §1
For a further assay, the target named is T2, SPIC (Homo sapiens, UniProt Q8N5J4 1-248).
T2 sequence: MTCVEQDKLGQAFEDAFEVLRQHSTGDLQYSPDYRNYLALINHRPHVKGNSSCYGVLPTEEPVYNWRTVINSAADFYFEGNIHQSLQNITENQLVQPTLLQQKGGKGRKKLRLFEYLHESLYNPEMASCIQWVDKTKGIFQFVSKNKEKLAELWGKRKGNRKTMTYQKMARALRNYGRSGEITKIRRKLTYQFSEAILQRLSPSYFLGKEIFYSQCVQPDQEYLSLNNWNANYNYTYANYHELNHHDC
The conditions noted are these: protein: recombinant; tags: N-terminal GST; dsDNA, one strand shown. In outline:
as §1

Another assay addresses ELF4 (Homo sapiens, UniProt Q99607 1-663). The settings on record: protein: recombinant; tags: N-terminal GST; dsDNA, one strand shown. The essentials:
as §1

Another assay addresses T3, ELK4 (Homo sapiens, UniProt P28324-2 1-405).
T3 sequence: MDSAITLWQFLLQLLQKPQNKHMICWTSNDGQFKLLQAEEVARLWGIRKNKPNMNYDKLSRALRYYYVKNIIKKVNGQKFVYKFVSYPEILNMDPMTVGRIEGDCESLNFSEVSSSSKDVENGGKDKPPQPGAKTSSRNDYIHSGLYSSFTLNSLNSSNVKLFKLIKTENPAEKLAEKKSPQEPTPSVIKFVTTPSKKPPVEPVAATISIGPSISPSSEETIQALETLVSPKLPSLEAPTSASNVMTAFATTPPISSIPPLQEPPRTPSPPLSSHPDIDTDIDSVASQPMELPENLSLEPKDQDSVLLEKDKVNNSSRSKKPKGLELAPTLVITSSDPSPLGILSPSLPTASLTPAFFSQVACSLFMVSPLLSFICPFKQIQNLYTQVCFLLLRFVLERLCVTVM
The settings on record: protein: recombinant; tags: N-terminal GST; dsDNA, one strand shown. The essentials: as §1

The next assay concerns the target T4, ETV2 (Homo sapiens, UniProt O00321 1-342).
T4 sequence: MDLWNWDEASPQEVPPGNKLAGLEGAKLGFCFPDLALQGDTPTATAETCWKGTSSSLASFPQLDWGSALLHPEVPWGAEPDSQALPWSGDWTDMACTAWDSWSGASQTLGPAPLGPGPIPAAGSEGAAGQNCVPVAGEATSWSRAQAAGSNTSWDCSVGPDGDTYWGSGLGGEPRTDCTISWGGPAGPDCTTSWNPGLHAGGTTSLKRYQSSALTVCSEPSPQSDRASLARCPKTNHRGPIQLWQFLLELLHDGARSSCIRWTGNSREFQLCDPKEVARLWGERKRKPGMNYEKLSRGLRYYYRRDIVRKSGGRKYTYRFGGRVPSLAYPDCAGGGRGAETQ
The settings on record: protein: recombinant; tags: N-terminal GST; dsDNA, one strand shown. In outline: as §1

The next assay addresses T5, ELF3 (Homo sapiens, UniProt P78545 1-371).
T5 sequence: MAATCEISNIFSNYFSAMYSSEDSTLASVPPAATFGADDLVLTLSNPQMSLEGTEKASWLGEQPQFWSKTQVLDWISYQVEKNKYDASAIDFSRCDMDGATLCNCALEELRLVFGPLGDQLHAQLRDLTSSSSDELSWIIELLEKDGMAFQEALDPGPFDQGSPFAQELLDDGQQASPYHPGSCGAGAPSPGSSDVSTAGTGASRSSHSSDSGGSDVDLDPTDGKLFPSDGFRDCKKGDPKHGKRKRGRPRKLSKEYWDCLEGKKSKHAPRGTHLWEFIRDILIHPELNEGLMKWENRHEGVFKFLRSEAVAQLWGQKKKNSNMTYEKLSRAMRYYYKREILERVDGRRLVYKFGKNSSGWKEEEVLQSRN
The conditions noted are these: protein: recombinant; tags: N-terminal GST; dsDNA, one strand shown. In outline:
as §1

The target in the next assay is CRX (Homo sapiens, UniProt O43186 1-299). The settings on record: protein: recombinant; tags: N-terminal GST; dsDNA, one strand shown. The essentials: as §1
A further assay has as its target ETV1 (Homo sapiens, UniProt P50549 1-477). The conditions noted are these: protein: recombinant; tags: N-terminal GST; dsDNA, one strand shown. The essentials:
as §1

Sequence of ETV1 (P50549 whole entry): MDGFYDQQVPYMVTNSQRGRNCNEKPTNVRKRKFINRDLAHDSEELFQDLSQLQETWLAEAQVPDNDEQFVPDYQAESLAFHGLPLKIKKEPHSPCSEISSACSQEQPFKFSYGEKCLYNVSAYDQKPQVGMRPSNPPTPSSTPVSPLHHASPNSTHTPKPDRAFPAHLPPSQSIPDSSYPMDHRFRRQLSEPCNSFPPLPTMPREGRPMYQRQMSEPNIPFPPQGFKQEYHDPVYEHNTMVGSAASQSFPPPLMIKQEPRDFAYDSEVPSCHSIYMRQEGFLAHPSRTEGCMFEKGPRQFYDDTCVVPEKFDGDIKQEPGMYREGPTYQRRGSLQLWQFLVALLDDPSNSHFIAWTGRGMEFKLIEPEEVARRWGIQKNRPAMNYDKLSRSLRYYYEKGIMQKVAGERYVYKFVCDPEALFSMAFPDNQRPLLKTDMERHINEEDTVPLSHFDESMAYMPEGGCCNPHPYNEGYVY
Sequence of ETV5 (P41161 whole entry): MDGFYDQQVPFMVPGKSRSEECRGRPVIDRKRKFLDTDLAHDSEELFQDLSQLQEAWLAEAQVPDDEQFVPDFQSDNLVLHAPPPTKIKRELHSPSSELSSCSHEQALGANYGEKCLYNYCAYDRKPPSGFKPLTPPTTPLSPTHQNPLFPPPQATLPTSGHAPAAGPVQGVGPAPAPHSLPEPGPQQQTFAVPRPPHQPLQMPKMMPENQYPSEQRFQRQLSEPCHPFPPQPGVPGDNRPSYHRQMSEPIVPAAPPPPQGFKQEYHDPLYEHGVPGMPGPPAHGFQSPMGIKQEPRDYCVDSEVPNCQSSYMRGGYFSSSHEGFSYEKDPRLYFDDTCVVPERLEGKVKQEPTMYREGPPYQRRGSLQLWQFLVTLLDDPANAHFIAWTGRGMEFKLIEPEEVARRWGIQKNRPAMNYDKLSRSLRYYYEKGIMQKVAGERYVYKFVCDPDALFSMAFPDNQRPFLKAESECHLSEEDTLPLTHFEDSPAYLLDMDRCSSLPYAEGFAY
Sequence of HSF1 (Q00613 whole entry): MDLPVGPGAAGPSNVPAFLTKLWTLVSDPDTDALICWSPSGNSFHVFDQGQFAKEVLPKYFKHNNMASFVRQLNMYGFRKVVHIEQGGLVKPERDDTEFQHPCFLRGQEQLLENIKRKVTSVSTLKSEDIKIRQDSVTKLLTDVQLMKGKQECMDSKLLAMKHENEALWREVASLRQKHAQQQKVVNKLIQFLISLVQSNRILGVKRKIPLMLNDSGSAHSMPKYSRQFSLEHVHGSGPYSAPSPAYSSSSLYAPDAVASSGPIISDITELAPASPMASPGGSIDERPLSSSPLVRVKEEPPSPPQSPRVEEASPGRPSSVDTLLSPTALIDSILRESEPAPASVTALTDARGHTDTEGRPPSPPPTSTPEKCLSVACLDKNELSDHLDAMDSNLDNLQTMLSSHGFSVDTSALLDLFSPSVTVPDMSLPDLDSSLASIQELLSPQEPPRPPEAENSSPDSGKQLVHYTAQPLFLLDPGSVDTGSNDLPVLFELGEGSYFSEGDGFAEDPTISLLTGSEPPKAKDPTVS
Sequence of ELF4 (Q99607 whole entry): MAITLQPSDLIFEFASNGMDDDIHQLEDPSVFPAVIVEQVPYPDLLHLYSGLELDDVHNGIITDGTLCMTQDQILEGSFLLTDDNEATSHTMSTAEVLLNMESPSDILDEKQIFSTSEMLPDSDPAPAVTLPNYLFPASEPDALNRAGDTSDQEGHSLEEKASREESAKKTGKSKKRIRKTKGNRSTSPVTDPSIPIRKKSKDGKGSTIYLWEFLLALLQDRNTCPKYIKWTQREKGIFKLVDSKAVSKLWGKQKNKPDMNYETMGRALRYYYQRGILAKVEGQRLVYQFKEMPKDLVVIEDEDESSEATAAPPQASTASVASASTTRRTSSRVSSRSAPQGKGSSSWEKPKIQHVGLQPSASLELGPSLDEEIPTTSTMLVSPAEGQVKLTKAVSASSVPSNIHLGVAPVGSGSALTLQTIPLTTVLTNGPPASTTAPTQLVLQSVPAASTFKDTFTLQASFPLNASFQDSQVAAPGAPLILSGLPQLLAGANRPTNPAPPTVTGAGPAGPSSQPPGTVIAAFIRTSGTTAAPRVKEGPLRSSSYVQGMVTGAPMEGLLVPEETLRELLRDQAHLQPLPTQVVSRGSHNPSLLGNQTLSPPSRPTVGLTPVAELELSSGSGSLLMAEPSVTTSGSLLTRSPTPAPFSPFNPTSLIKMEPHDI
Sequence of CRX (O43186 whole entry): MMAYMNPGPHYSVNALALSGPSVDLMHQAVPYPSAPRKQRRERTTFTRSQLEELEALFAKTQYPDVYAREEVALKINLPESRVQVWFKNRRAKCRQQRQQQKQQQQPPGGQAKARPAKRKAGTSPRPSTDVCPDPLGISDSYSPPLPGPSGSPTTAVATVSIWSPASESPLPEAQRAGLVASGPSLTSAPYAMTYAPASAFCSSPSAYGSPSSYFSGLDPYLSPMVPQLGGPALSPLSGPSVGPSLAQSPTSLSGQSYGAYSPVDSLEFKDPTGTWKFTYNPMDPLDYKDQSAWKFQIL

Turning to CTGCGA, the binding signal is 1.29 fold enrichment (6-mer frequency, TF over GST control) in the assay with FEV; 1.24 fold enrichment (6-mer frequency, TF over GST control) in the assay with ETV5; 1.3 fold enrichment (6-mer frequency, TF over GST control) in the assay with HSF1; 1.1 fold enrichment (6-mer frequency, TF over GST control) in the assay with SPIC; 1.28 fold enrichment (6-mer frequency, TF over GST control) with ELF4; 1.08 fold enrichment (6-mer frequency, TF over GST control) with ELK4. The binding signal in the assay with ETV2 was 1.24 fold enrichment (6-mer frequency, TF over GST control); in the assay with ELF3, 1.2 fold enrichment (6-mer frequency, TF over GST control); with CRX it was 1.18 fold enrichment (6-mer frequency, TF over GST control); with ETV1, 1.32 fold enrichment (6-mer frequency, TF over GST control).
In the case of GACTCC, the binding signal with FEV is 1.32 fold enrichment (6-mer frequency, TF over GST control); in the assay with ETV5, 1.27 fold enrichment (6-mer frequency, TF over GST control); in the assay with HSF1, 1.05 fold enrichment (6-mer frequency, TF over GST control); with SPIC it was 1.34 fold enrichment (6-mer frequency, TF over GST control); with ELF4 it was 1.43 fold enrichment (6-mer frequency, TF over GST control); in the assay with ELK4, 1.12 fold enrichment (6-mer frequency, TF over GST control). Also, the binding signal was 1.26 fold enrichment (6-mer frequency, TF over GST control) with ETV2; 1.25 fold enrichment (6-mer frequency, TF over GST control) in the assay with ELF3; 1.02 fold enrichment (6-mer frequency, TF over GST control) with CRX; 1.29 fold enrichment (6-mer frequency, TF over GST control) with ETV1.
For the sequence TCCTTT, the binding signal in the assay with FEV was 1.69 fold enrichment (6-mer frequency, TF over GST control); in the assay with ETV5, 1.69 fold enrichment (6-mer frequency, TF over GST control); with HSF1, 1.57 fold enrichment (6-mer frequency, TF over GST control); with SPIC, 1.76 fold enrichment (6-mer frequency, TF over GST control); in the assay with ELF4, 1.77 fold enrichment (6-mer frequency, TF over GST control); with ELK4 it was 1.62 fold enrichment (6-mer frequency, TF over GST control). Besides, the binding signal was 1.47 fold enrichment (6-mer frequency, TF over GST control) with ETV2; 1.78 fold enrichment (6-mer frequency, TF over GST control) with ELF3; 1.67 fold enrichment (6-mer frequency, TF over GST control) with CRX; 1.68 fold enrichment (6-mer frequency, TF over GST control) with ETV1.
Consider TAAAAA, for which the binding signal with FEV is 1.29 fold enrichment (6-mer frequency, TF over GST control); with ETV5 it was 1.3 fold enrichment (6-mer frequency, TF over GST control); with HSF1, 1.56 fold enrichment (6-mer frequency, TF over GST control); in the assay with SPIC it was 1.34 fold enrichment (6-mer frequency, TF over GST control); with ELF4, 1.45 fold enrichment (6-mer frequency, TF over GST control); in the assay with ELK4, 1.34 fold enrichment (6-mer frequency, TF over GST control). Also, the binding signal in the assay with ETV2 is 1.4 fold enrichment (6-mer frequency, TF over GST control); with ELF3, 1.33 fold enrichment (6-mer frequency, TF over GST control); with CRX it was 1.82 fold enrichment (6-mer frequency, TF over GST control); in the assay with ETV1, 1.26 fold enrichment (6-mer frequency, TF over GST control).
In the case of TTCCCA, the binding signal is 1.16 fold enrichment (6-mer frequency, TF over GST control) with FEV; 1.29 fold enrichment (6-mer frequency, TF over GST control) with ETV5; 1.08 fold enrichment (6-mer frequency, TF over GST control) with HSF1; 1.23 fold enrichment (6-mer frequency, TF over GST control) with SPIC; 1.26 fold enrichment (6-mer frequency, TF over GST control) with ELF4; 1.08 fold enrichment (6-mer frequency, TF over GST control) with ELK4. Moreover, the binding signal with ETV2 is 1.13 fold enrichment (6-mer frequency, TF over GST control); in the assay with ELF3, 1.27 fold enrichment (6-mer frequency, TF over GST control); with CRX, 1.16 fold enrichment (6-mer frequency, TF over GST control); with ETV1, 1.2 fold enrichment (6-mer frequency, TF over GST control).
For AATGTC, the binding signal with FEV was 1.19 fold enrichment (6-mer frequency, TF over GST control); with ETV5, 1.23 fold enrichment (6-mer frequency, TF over GST control); in the assay with HSF1, 1.14 fold enrichment (6-mer frequency, TF over GST control); with SPIC, 1.41 fold enrichment (6-mer frequency, TF over GST control); with ELF4, 1.21 fold enrichment (6-mer frequency, TF over GST control); with ELK4, 1.32 fold enrichment (6-mer frequency, TF over GST control). Further, the binding signal is 1.15 fold enrichment (6-mer frequency, TF over GST control) with ETV2; 1.36 fold enrichment (6-mer frequency, TF over GST control) with ELF3; 1.04 fold enrichment (6-mer frequency, TF over GST control) in the assay with CRX; 1.14 fold enrichment (6-mer frequency, TF over GST control) with ETV1.

Source of the values: article PMC7862700, “An all-to-all approach to the identification of sequence-specific readers for epigenetic DNA modifications on cytosine”.
